Assay results published in the supplement of paper PMC11732987, “Enantioselective OTUD7B fragment discovery through chemoproteomics screening and high-throughput optimisation” (Communications Chemistry, 2025).

Legend:
Assay in all cases: log2 ratio of Biotin-Ahx-Ub-VS probe labelling (fragment/DMSO); higher = less target engagement (more negative = stronger competition), active = hit call of the paper (q ≤ 0.05, log2 ratio ≤ -1)
Conditions in all cases: compound concentration: 200 uM; treatment time: 3 h
USP19 = target: T1, USP19 (UniProt O94966)
T1 sequence (whole entry): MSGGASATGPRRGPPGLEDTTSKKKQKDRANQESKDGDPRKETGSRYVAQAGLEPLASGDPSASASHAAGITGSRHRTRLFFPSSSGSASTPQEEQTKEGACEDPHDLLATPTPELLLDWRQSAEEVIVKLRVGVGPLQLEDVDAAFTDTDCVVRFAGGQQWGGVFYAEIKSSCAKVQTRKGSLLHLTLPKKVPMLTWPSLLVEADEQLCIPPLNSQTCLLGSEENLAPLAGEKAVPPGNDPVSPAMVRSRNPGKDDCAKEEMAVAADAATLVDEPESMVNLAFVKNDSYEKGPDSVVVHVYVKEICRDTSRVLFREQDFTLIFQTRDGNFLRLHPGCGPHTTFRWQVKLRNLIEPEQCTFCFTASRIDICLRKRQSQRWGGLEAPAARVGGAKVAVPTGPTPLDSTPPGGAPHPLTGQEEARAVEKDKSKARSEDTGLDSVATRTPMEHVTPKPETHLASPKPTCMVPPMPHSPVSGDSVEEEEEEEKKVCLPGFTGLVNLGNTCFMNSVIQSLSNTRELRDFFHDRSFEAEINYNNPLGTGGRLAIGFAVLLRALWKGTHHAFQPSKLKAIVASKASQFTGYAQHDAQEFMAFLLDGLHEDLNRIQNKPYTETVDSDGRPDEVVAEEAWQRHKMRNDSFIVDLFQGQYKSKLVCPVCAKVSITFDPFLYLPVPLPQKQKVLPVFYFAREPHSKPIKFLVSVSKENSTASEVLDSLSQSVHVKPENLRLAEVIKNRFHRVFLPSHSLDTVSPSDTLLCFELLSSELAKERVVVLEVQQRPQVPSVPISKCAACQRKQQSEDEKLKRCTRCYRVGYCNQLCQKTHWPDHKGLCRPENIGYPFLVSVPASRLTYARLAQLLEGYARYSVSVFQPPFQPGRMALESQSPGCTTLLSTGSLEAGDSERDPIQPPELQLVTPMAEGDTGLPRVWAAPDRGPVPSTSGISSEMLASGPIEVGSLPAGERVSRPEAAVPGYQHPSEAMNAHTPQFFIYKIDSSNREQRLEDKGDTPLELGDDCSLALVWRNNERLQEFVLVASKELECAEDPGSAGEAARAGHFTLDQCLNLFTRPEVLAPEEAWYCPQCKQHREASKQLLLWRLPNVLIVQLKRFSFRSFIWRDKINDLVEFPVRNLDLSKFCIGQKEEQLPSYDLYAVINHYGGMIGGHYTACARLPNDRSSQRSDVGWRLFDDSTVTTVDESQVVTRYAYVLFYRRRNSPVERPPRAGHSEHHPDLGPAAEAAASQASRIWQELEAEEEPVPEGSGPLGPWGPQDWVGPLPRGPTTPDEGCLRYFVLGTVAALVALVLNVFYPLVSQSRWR
Outline: (§1)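 The table lists average log2 ratios of fragment over vehicle, from an unpaired t-test on global-median-normalised Spectronaut label-free quantities. Proteins with ≥2 unique peptides were used. Samples were HEK293T lysate (495 µg) treated in triplicate with fragment at 200 µM or vehicle for 3 h, then with Biotin-Ahx-Ub-VS (0.5 µM final) for 1 h, with labelled DUBs NeutrAvidin-enriched and run by diaPASEF LC-MS/MS.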

USP22 = target: T2, USP22 (UniProt Q9UPT9)
T2 sequence (whole entry): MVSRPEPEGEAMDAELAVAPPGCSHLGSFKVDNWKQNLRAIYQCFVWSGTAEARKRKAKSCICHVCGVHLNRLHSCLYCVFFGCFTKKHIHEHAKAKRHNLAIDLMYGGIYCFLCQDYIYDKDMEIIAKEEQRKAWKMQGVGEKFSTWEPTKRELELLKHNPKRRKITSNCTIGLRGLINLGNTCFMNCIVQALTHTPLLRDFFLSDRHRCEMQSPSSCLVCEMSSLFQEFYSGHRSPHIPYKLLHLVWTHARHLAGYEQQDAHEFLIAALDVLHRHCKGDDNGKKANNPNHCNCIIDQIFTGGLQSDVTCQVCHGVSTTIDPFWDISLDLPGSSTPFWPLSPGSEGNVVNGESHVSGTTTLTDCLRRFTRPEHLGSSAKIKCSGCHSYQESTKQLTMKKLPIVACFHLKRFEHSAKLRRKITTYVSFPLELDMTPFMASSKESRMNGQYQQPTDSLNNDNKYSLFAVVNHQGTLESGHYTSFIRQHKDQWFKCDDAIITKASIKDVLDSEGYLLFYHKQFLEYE
Outline: as §1

USP24 = USP24 (UniProt Q9UPU5)
USP24, sequence (Q9UPU5 whole entry): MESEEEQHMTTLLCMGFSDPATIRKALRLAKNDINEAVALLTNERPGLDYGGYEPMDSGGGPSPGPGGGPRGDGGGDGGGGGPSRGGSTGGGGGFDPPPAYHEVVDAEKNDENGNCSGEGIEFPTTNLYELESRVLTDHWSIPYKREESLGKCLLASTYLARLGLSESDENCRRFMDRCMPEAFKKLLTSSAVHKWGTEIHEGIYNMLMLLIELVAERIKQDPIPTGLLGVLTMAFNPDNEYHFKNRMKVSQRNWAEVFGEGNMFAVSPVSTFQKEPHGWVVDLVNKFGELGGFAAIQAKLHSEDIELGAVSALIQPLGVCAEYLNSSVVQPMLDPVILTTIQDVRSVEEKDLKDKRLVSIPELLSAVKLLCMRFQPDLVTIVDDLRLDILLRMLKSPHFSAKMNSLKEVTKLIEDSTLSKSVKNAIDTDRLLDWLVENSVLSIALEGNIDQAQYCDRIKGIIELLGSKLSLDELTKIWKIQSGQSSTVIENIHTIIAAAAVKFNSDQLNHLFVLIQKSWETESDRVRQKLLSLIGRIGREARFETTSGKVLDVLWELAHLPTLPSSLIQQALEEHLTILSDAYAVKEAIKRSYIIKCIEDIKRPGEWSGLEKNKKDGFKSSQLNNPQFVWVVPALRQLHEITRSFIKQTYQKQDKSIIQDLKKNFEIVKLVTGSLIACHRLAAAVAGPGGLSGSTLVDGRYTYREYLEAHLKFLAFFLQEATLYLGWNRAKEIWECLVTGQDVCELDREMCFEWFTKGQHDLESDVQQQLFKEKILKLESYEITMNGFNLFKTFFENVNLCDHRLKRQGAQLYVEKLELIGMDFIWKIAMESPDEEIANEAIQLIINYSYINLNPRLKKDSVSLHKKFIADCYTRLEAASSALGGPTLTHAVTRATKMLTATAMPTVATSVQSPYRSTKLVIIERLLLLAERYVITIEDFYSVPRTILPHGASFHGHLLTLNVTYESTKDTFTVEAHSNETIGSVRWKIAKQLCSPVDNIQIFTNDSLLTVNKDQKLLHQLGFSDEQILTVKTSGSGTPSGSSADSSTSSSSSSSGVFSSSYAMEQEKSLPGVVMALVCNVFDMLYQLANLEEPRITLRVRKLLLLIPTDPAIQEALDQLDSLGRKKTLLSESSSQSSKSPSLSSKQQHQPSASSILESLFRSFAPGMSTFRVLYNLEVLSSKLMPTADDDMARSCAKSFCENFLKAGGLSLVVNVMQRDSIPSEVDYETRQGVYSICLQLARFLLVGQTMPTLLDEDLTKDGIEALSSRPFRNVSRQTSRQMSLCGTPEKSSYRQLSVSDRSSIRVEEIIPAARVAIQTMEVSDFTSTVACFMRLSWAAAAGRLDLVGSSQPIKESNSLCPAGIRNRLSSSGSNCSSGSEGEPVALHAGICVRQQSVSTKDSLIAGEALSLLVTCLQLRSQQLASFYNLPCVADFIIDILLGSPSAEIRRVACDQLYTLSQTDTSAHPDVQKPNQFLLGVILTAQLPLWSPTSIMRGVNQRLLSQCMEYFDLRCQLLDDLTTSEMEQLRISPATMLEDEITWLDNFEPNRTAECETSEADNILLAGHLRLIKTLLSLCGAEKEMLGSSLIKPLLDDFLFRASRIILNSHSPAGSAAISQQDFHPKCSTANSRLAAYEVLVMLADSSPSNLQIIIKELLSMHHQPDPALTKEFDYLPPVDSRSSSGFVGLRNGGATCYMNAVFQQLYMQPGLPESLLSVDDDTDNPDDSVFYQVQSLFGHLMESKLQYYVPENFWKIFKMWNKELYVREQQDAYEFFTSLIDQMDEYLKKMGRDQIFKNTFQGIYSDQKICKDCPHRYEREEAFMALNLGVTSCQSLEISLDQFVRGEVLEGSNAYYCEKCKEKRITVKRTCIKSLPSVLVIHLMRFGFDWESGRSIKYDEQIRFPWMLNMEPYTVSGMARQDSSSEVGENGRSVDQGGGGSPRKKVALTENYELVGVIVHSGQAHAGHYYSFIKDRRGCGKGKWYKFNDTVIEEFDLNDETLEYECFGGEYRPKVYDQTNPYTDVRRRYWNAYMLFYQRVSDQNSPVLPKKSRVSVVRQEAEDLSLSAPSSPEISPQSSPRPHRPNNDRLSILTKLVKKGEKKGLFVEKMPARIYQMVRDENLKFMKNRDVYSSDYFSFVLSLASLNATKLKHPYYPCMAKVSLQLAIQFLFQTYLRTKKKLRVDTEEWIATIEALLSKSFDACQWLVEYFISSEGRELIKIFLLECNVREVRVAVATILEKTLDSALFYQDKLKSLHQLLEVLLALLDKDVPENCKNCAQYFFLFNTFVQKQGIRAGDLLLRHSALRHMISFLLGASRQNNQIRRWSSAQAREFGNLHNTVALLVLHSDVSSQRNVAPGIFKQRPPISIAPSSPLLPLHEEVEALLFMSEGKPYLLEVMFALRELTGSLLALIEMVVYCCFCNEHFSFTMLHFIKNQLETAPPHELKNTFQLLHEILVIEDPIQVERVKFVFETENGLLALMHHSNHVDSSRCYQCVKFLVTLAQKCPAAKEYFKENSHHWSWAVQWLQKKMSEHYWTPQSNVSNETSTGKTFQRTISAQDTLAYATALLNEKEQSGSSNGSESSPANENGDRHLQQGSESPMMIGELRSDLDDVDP
Outline: as §1

USP25 = target: T3, USP25 (UniProt Q9UHP3)
T3 sequence (whole entry): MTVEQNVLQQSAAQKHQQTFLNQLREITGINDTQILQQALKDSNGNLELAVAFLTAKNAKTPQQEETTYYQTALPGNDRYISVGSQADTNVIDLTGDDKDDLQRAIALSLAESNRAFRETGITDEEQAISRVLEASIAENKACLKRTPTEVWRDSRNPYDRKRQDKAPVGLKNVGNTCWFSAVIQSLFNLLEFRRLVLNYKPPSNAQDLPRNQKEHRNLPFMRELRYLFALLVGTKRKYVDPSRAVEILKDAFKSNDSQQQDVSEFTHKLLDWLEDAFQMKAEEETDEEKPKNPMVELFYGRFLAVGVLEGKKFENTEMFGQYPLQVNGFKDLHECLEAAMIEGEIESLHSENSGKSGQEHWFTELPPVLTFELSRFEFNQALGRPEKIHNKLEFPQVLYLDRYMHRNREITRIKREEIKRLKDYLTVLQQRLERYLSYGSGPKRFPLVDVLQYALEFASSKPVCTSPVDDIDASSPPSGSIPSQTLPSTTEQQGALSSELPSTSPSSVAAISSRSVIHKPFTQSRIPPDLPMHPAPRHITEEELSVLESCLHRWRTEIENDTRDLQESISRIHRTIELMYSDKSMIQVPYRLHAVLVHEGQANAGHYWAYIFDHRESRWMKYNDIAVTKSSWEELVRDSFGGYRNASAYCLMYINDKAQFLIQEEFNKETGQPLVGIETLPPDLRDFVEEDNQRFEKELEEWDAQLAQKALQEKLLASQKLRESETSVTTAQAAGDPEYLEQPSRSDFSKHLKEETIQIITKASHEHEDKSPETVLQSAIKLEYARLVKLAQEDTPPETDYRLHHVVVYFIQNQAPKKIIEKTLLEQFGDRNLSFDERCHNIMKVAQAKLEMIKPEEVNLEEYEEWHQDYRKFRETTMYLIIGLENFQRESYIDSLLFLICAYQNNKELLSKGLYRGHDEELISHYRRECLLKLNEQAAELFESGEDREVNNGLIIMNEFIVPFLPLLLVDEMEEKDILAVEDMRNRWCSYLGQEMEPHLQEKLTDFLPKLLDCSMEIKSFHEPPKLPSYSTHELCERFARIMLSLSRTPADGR
Outline: as §1

USP28 = target: T4, USP28 (UniProt Q96RU2)
T4 sequence (whole entry): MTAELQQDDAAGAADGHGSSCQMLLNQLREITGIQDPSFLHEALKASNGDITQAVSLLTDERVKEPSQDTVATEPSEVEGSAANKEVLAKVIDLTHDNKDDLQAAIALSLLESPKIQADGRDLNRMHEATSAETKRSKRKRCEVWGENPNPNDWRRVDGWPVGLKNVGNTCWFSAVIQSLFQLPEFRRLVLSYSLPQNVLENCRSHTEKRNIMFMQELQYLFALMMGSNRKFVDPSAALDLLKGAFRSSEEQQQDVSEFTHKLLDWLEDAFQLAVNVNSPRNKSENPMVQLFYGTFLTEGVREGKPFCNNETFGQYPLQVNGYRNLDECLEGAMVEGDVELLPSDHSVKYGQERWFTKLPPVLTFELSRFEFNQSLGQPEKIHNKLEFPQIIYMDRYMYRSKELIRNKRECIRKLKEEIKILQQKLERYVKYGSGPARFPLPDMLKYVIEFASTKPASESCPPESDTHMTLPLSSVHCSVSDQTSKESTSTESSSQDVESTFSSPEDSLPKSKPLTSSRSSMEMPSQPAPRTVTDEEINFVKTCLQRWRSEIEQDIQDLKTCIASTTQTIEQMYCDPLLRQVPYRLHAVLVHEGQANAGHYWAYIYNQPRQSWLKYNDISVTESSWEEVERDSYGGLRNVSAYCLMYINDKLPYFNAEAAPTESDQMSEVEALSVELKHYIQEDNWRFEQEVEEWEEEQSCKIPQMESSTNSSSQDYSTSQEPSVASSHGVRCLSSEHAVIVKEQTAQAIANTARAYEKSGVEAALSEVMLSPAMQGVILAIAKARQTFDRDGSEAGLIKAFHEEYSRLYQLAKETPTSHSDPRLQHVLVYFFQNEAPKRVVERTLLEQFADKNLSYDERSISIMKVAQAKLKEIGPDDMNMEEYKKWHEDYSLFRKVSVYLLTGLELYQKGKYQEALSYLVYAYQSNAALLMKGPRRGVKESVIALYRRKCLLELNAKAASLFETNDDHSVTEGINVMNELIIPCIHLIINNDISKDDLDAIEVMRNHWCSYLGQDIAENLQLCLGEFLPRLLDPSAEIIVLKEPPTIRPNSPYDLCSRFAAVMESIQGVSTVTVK
Outline: as §1

Measured: log2 ratio of Biotin-Ahx-Ub-VS probe labelling

Cl.O=C(CCl)N1CC(c2ccc(Br)cn2)C1
inactive: USP19 -0.658 | USP22 -0.346 | USP24 -0.76 | USP25 -0.491 | USP28 -0.738
